Results from PMC5540273 (PLoS ONE, 2017).

How the values were obtained:
Settings in all cases: concentration: 1 μM, replicates: in singlicate; n = 1
MERTK = test system: MERTK
MET = test system: MET
MINK = test system: T1, MINK
T1 construct: gene MINK1

MKK7 = test system: MKK7
MKNK1 = test system: MKNK1
MKNK2 = test system: MKNK2
MLCK = test system: T2, MLCK
T2 construct: gene MYLK3

MLK1 = test system: T3, MLK1
T3 construct: gene MAP3K9

MLK2 = test system: MLK2
MLK3 = test system: MLK3
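Further: KINOMEscan kinase panel screen.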

SMILES | %Inh (MERTK) | %Inh (MET) | %Inh (MINK) | %Inh (MKK7) | %Inh (MKNK1) | %Inh (MKNK2) | %Inh (MLCK) | %Inh (MLK1) | %Inh (MLK2) | %Inh (MLK3)
O=C(Nc1ccccc1)Nc1ccc(Oc2ccc3nccn3n2)cc1 | 16% | 1% | 38% | 0% | 14% | 0% | 0% | 15% | 0% | 0%
CC(=O)Nc1n[nH]c2ncc(-c3ccccc3)cc12 [SB-548492] | 37% | 4% | 30% | 2% | 0% | 62% | 0% | 8% | 6% | 3%
O=c1cc(N2CCOCC2)nc2n(Cc3cccc(Cl)c3)ccn12 [GSK2296823] | 15% | 0% | 0% | 12% | 0% | 15% | 0% | 0% | 19% | 0%
CS(=O)(=O)CCNCc1nc(-c2ccc3ncnc(Nc4ccc(OCc5cccc(F)c5)c(Cl)c4)c3c2)cs1.Cl [GW583340] | 0% | 0% | 0% | 0% | 0% | 0% | 0% | 0% | 0% | 0%
Nc1nc(-c2ccc3c(N)n[nH]c3c2)cc(N2CCC[C@@H](C(=O)Nc3ccccc3)C2)n1.O=C(O)C(F)(F)F.O=C(O)C(F)(F)F [GSK2288359] | 0% | 0% | 0% | 0% | 11% | 1% | 0% | 0% | 0% | 0%
COC(=O)c1c(-c2ccccc2)c2cc(Cl)ccc2c(=O)n1Cc1ccc(S(C)(=O)=O)cc1 | 8% | 0% | 0% | 0% | 0% | 0% | 0% | 0% | 0% | 4%
Cn1cc(-c2ccc3c(c2)CCN3C(=O)Cc2cccc(C(F)(F)F)c2)c2c(N)ncnc21 [GSK2606414] | 43% | 0% | 0% | 0% | 0% | 1% | 12% | 0% | 27% | 8%
CCc1nc(-c2cccc(C)c2)c(-c2ccnc(NC(=O)c3ccccc3)c2)s1 | 3% | 2% | 61% | 0% | 0% | 8% | 0% | 0% | 16% | 0%
COc1ccc(Nc2nccc(N3CCC(NC(=O)Nc4ccc5c(c4)OCO5)C3)n2)cc1 (stereo not shown) [GSK1379745] | 34% | 20% | 3% | 24% | 21% | 6% | 31% | 6% | 19% | 38%
CC(C)(C)c1ccc(-n2cnc3c(N)ncnc32)cc1 [SKF-97263] | 41% | 0% | 14% | 6% | 0% | 29% | 4% | 2% | 61% | 0%
COc1ccc(NC(=O)Nc2ccc(C)c(-c3ccc(C(=O)Nc4ccncc4)cc3)c2)cc1 [GSK1398475] | 31% | 0% | 5% | 0% | 6% | 0% | 0% | 0% | 0% | 0%
CCC(CC)(CC)n1cnc2c(N)ncnc21 [SKF-97620] | 40% | 0% | 15% | 0% | 0% | 10% | 0% | 0% | 3% | 1%
Nc1nc(-c2cccnc2)c(-c2ccnc3ccccc23)s1 [GW684083] | 0% | 0% | 51% | 0% | 1% | 0% | 30% | 0% | 0% | 7%
Cl.O=S(=O)(c1cccc(F)c1)c1ccc(Nc2ncnc3cc(Br)sc23)cc1Cl [GSK306886] | 37% | 0% | 0% | 0% | 11% | 11% | 0% | 0% | 0% | 2%
Cl.c1ccc(Cn2ncc3cc(Nc4ncnc5ccccc45)ccc32)cc1 [GW273749] | 9% | 0% | 0% | 0% | 6% | 30% | 0% | 0% | 0% | 0%
COc1cc2ncnc(Nc3ccc(OCc4ccccc4Br)c(Cl)c3)c2cc1OC.Cl [GI261590] | 7% | 0% | 0% | 0% | 0% | 11% | 0% | 0% | 11% | 9%
Cn1ccc2ncnc(Nc3ccc(Oc4cccc(Cl)c4)c(Cl)c3)c21 | 13% | 2% | 7% | 0% | 16% | 0% | 0% | 7% | 15% | 0%

SMILES | %Inh (MERTK) | %Inh (MET) | %Inh (MINK) | %Inh (MKK7) | %Inh (MKNK1) | %Inh (MKNK2) | %Inh (MLCK) | %Inh (MLK1) | %Inh (MLK2) | %Inh (MLK3)
CS(=O)(=O)CCNCc1ccc(-c2ccc3ncnc(Nc4ccc(OCc5ccccc5)c(Cl)c4)c3c2)o1.Cl [GW574783] | 5% | 0% | 0% | 71% | 26% | 0% | 0% | 0% | 31% | 10%
Oc1ccc2ncnc(Nc3ccc(OCc4ccccc4)cc3)c2c1 [GI262866] | 34% | 5% | 0% | 0% | 0% | 15% | 0% | 0% | 24% | 0%
CSc1ccc(NC2=C(c3ccccc3Cl)C(=O)NC2=O)cc1 [SB-342411] | 0% | 0% | 2% | 39% | 100% | 0% | 0% | 9% | 0% | 4%
Nc1nc(-c2ccc3c(N)n[nH]c3c2)cc(N2CCCCC2)n1 [GSK2228768] | 0% | 0% | 0% | 0% | 0% | 23% | 0% | 0% | 0% | 0%
O=C(CCO)NCCn1ccc2ncnc(Nc3ccc(Oc4cccc(C(F)(F)F)c4)c(Cl)c3)c21 | 0% | 0% | 0% | 0% | 0% | 12% | 0% | 0% | 0% | 0%
Cc1ccc(NC(=O)c2cccc(C#N)c2)cc1-c1ccc(C(=O)Nc2ccncc2)cc1 [GSK1398463] | 0% | 0% | 0% | 0% | 0% | 23% | 0% | 0% | 24% | 0%
Fc1ccc(Nc2nccc(-c3c(-c4ccc(Cl)cc4)nn4ncccc34)n2)cc1F [GW829058] | 0% | 3% | 14% | 23% | 0% | 2% | 9% | 2% | 12% | 4%
Nc1nccc2scc(-c3ccc4c(c3)CCN4C(=O)Cc3cc(F)ccc3F)c12 [GSK2587663] | 0% | 0% | 18% | 0% | 0% | 4% | 4% | 0% | 0% | 15%
Cl.c1ccc(Cn2ccc3cc(Nc4ncnc5ccccc45)ccc32)cc1 [GW275568] | 0% | 2% | 12% | 7% | 6% | 12% | 0% | 0% | 0% | 13%
Fc1cccc(COc2ccc(Nc3ncnc4nn5ccccc5c34)cc2Cl)c1 [GW689066] | 6% | 0% | 0% | 0% | 4% | 0% | 4% | 0% | 0% | 0%
COc1cc2c(Nc3cccc(NC(=O)c4ccccc4)c3)ncnc2cc1OCCCN1CCOCC1 [GSK223810] | 20% | 1% | 0% | 0% | 23% | 9% | 0% | 0% | 23% | 13%
FC(F)(F)c1ccc(-c2nn3ncccc3c2-c2ccnc(Nc3cccc(C(F)(F)F)c3)n2)cc1 [GW828205] | 1% | 21% | 12% | 0% | 0% | 0% | 0% | 4% | 0% | 0%
Cc1cccc(-c2nc(Nc3ccc4[nH]nnc4c3)c3ccccc3n2)n1 [GW867587] | 19% | 0% | 0% | 0% | 8% | 0% | 0% | 0% | 0% | 0%
N#Cc1ccc(Oc2ccc(Nc3ncnc4cc[nH]c34)cc2Cl)cc1 | 0% | 11% | 31% | 0% | 0% | 20% | 8% | 0% | 0% | 0%
Fc1cccc(COc2ccc(Nc3ncnc4cc[nH]c34)cc2Cl)c1 | 0% | 8% | 34% | 0% | 19% | 10% | 0% | 9% | 0% | 32%
CSc1nn2c(=O)cc(N3CCOCC3)nc2n1Cc1cccc(Cl)c1Cl [GSK2347225] | 40% | 0% | 21% | 0% | 20% | 2% | 13% | 0% | 4% | 11%
CCn1c(-c2ccncc2)nc2cnccc21 [SB-735216] | 0% | 1% | 19% | 5% | 5% | 33% | 0% | 8% | 0% | 0%
